From PubChem
Compounds with a hit are over-represented: about 3.8% of the library has one in this group of screens.
ATXN2 expr inh = Primary qHTS for Inhibitors of ATXN expression | HEK-293 ATXN2-luciferase reporter, luminescence, 24 h | Potency, µM (highest dose often 57 µM), actives largely listed as inhibitors | 0.72% of 360,000 active; note: nearly all actives have a fitted effect of over 55% in size
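qHTS (up to 57 uM final) was run with 24 h compound exposure of reporter cells at 37 °C. Each well was multiplexed: SteadyGlo luminescence measured ATXN2-luciferase expression after a fluorogenic Gly-Phe-AFC viability readout (25 uM final).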
A549 viability = Nrf2 qHTS screen for inhibitors: counterscreen for cytotoxicity; AID 504648, 2011; A549 ARE-Fluc cells, CellTiter-Fluor viability, 18-24 h; 0.16% of 390,000 active; Potency, µM (series often up to 46 µM), usual class: inhibitors
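A549 ARE_Fluc cells in 5% FBS OPTI-MEM were exposed to compounds in concentration-response for 18-24 h at 37 deg C. Viability was read by CellTiter-Fluor fluorescence (Ex 405/Em 525) after 30 min, before the luciferase read.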
Nrf2 inh = Nrf2 qHTS screen for inhibitors; A549 ARE-Fluc reporter, luciferase luminescence, 18-24 h; Potency, µM (titrated, usually from 46 µM), most hits filed as inhibitors; 2.1% of 360,000 active; AID 504444, 2011; note: nearly all actives have a fitted effect of over 60% in size
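Concentration-response testing used A549 ARE_Fluc cells at 5000 cells/well. Following an 18-24 h compound incubation, viability was read by fluorescence (Ex 405/Em 525) and luciferase output by luminescence.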
HepG2 viability = qHTS for Inhibitors of TGF-b: Cytotox Counterscreen; Potency, µM (top dose mostly 46.1 µM), actives largely listed as cytotoxic; 0.76% of 410,000 active; HepG2 CAGA-GFP viability, ATP luminescence, 18 h
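CellTiter-Glo luminescence gave cytotoxicity after 18 hours at 37 degrees C. The cells were HepG2 CAGA-GFP in 1% FBS DMEM, stimulated with 500 pg/mL TGF-beta after compound addition. %Activity was normalised to no-cell wells (complete cell-killing) and DMSO (no toxicity), and curves were fitted and classified.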
TGFb inhibitor = qHTS for Inhibitors of TGF-b; Potency, µM (top dose mostly 46.1 µM), most hits filed as inhibitors; HepG2 CAGA-GFP TGF-b/SMAD3 reporter, GFP fluorescence, 18 h; TGF-beta stimulated, 500 pg/mL final; 1.2% of 410,000 active; note: nearly all actives have a fitted effect of over 65% in size
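HEPG2 CAGA-GFP reporter cells (1000/well, DMEM with 1% FBS) received compounds, then recombinant TGF-beta at 500 pg/mL final for 18 hours at 37 degrees C. Per-cell GFP summed per well was normalised to unstimulated and stimulated DMSO controls before curve fitting.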
ATXN viability = Viability Counterscreen for Primary qHTS for Inhibitors of ATXN expression; AID 651635, 2014; Potency, µM (series often up to 56.7 µM), most hits filed as cytotoxic; 0.49% of 400,000 active; S2 cells (HEK-293 line with an ATXN2-luciferase reporter) viability, CellTiter-Fluor protease fluorescence, 24 h; note: nearly all actives have a fitted effect of over 40% in size
A number is an active result. Calls come from the whole dose curve; as a rule, active = well fitted curve in the direction sought with a large enough effect; inconclusive = small, poorly fitted or top-dose-only effect, or another doubt; inactive = no such curve, though single readings can be large; an effect the other way counts as inactive or inconclusive.

What do the screens show for `O=C(NC(NC(=S)Nc1ccccc1)C(Cl)(Cl)Cl)c1cccc(Cl)c1` (stereo not drawn)?
ATXN2 expr inh: inconclusive; A549 viability: inconclusive; Nrf2 inh: inconclusive; HepG2 viability: 13µM; TGFb inhibitor: 4.5µM; ATXN viability: inactive

Results for CC(=O)N1c2ccccc2CC1C(=O)N1CCN(c2cccc(Cl)c2)CC1 (stereo not drawn) ?
ATXN2 expr inh: inactive; A549 viability: inactive; HepG2 viability: inactive; TGFb inhibitor: inactive; ATXN viability: inactive

Results for CCOc1ccc(NC(=O)c2cnn(-c3ccc(C)c(C)c3)c2C2CCN(C(=O)OC(C)(C)C)CC2)cc1 ?
A549 viability: inactive; Nrf2 inh: inactive; HepG2 viability: inactive; TGFb inhibitor: inactive

How did CN(C)CCNc1ccc(CO)c2sc3ccc(O)cc3c(=O)c12 do in these assays?
ATXN2 expr inh: 2.67µM; A549 viability: inconclusive; Nrf2 inh: inconclusive; HepG2 viability: inactive; TGFb inhibitor: 14.1µM; ATXN viability: 18.9µM

Results for COCCN1C(=O)N[C@@H](c2cccc(C(F)(F)F)c2)[C@H](C(C)=O)[C@H]1C ?
ATXN2 expr inh: inactive; A549 viability: inactive; Nrf2 inh: inactive; HepG2 viability: 18µM; TGFb inhibitor: inconclusive; ATXN viability: inactive

Results for O=C(CS(=O)CC(=O)Nc1cccnc1)Nc1ccc(F)cc1 (stereo not drawn) ?
ATXN2 expr inh: inactive; A549 viability: inactive; Nrf2 inh: inactive; HepG2 viability: inactive; TGFb inhibitor: inactive; ATXN viability: inactive

What do the screens show for `CC(C)c1ccc(C(CC(=O)c2ccc(Cl)cc2)C(=O)O)cc1` (stereo not drawn)?
ATXN2 expr inh: inactive; A549 viability: inactive; Nrf2 inh: inconclusive; HepG2 viability: inactive; TGFb inhibitor: inactive; ATXN viability: inconclusive

How did COc1ccc(C(=O)NCCc2ccc(Cl)cc2)cc1S(=O)(=O)N1CCCCC1C (stereo not drawn) do in these assays?
A549 viability: inactive; Nrf2 inh: 16µM; HepG2 viability: inactive; TGFb inhibitor: inconclusive; ATXN viability: inactive

Results for O=[N+]([O-])c1ccc(O)c2cccnc12 ?
ATXN2 expr inh: inactive; A549 viability: inactive; Nrf2 inh: inactive; HepG2 viability: inactive; TGFb inhibitor: inactive; ATXN viability: inconclusive

Results for CCc1ccc(NC(=O)Nc2ccc3c(c2)N(C)C(=O)CS3)cc1 ?
ATXN2 expr inh: inconclusive; A549 viability: inactive; Nrf2 inh: 16µM; HepG2 viability: inactive; TGFb inhibitor: inconclusive; ATXN viability: inconclusive

How did CC(=O)c1c(C)[nH]c(C(=O)OCC(=O)Nc2cccc(S(=O)(=O)N3CCCC3)c2)c1C do in these assays?
ATXN2 expr inh: inactive; A549 viability: inactive; Nrf2 inh: 15µM; HepG2 viability: inactive; TGFb inhibitor: inactive; ATXN viability: inconclusive

Results for COc1ccc(C(=O)c2c(C(F)(F)F)oc3c2C(=O)c2ccccc2C3=O)cc1 ?
ATXN2 expr inh: 32µM; A549 viability: 7.3µM; HepG2 viability: 1.1µM; TGFb inhibitor: inconclusive; ATXN viability: 22µM

Results for CCOc1ccc(N(CC(=O)Nc2ccccc2C(=O)N2CCCC2)S(C)(=O)=O)cc1 ?
ATXN2 expr inh: inactive; A549 viability: inactive; Nrf2 inh: inactive; HepG2 viability: inactive; TGFb inhibitor: inactive; ATXN viability: inconclusive

How did COC(=O)c1ccccc1NC(=O)c1ccc(Cn2cc(Cl)cn2)o1 do in these assays?
ATXN2 expr inh: inactive; A549 viability: inactive; Nrf2 inh: inconclusive; HepG2 viability: inactive; TGFb inhibitor: inactive; ATXN viability: inconclusive

What do the screens show for `O=C(Nc1cccc(O)c1)c1cc(-c2ccc3c(c2)OCO3)on1`?
ATXN2 expr inh: inconclusive; A549 viability: inactive; Nrf2 inh: 14.6µM; HepG2 viability: inactive; TGFb inhibitor: inactive; ATXN viability: inactive

How did C(=N\Nc1nc(Nc2ccccc2)nc(Nc2ccccc2)n1)/c1ccncc1 do in these assays?
ATXN2 expr inh: inactive; A549 viability: inactive; Nrf2 inh: inactive; HepG2 viability: 13µM; TGFb inhibitor: inconclusive; ATXN viability: inactive

Results for Nc1c(C(=O)Nc2ccc(Cl)c(C(F)(F)F)c2)sc2nc(-c3ccncc3)ccc12 ?
A549 viability: inactive; Nrf2 inh: 7.3µM; HepG2 viability: inactive; TGFb inhibitor: inconclusive

How did Cc1nc(Nc2n[nH]c3c2CN(C(=O)N[C@H](CN(C)C)c2ccccc2)C3(C)C)c2sccc2n1 do in these assays?
ATXN2 expr inh: 17µM

What do the screens show for `CC(=O)Nc1ccc(SC[C@H](C)CN2CC[C@H](C(C)(C)C)CCC2=O)cc1`?
ATXN2 expr inh: inconclusive; A549 viability: inactive; Nrf2 inh: inactive; HepG2 viability: inactive; TGFb inhibitor: inconclusive; ATXN viability: 28.2µM

Results for Cc1cc(C)c(S(=O)(=O)N2CCN(C(=O)CN3C(=O)NC4(CCCC4)C3=O)CC2)c(C)c1 ?
ATXN2 expr inh: inactive; A549 viability: inactive; Nrf2 inh: inactive; HepG2 viability: inactive; TGFb inhibitor: inactive; ATXN viability: inactive

How did COc1cccc(CNCc2cc(OC)cc(OC)c2)c1 do in these assays?
ATXN2 expr inh: inactive; A549 viability: inactive; Nrf2 inh: inconclusive; HepG2 viability: inactive; TGFb inhibitor: inactive; ATXN viability: inconclusive

How did CCc1cccc(CC)c1NC(=O)c1cc(S(=O)(=O)N2CCc3ccccc32)cn1C do in these assays?
A549 viability: inactive; Nrf2 inh: 23µM; HepG2 viability: inactive; TGFb inhibitor: inconclusive

How did CCOc1ccc(C2c3c(-c4ccc(C)cc4)n[nH]c3C(=O)N2c2ccc(Cl)cc2)cc1 (stereo not drawn) do in these assays?
ATXN2 expr inh: inactive; A549 viability: inconclusive; Nrf2 inh: inconclusive; HepG2 viability: 13µM; TGFb inhibitor: 4.5µM

How did CCOC(=O)c1ccc(NC(=O)c2nc[nH]c2C(=O)N[C@@H](Cc2ccccc2)C(=O)OC(C)(C)C)cc1 do in these assays?
ATXN2 expr inh: inconclusive; A549 viability: inactive; Nrf2 inh: inconclusive; HepG2 viability: inactive; TGFb inhibitor: inconclusive; ATXN viability: inconclusive

Results for CC1CCN(S(=O)(=O)c2cc(C(=O)N3CCN(c4ncccn4)CC3)ccc2Br)CC1 ?
ATXN2 expr inh: inactive; A549 viability: inactive; Nrf2 inh: 23µM; HepG2 viability: inactive; TGFb inhibitor: inactive; ATXN viability: inactive

What do the screens show for `COc1ccc(CNC(=O)CCCC(=O)n2nc(C)c3ccccc32)cc1`?
ATXN2 expr inh: inactive; A549 viability: inactive; Nrf2 inh: inactive; HepG2 viability: inactive; TGFb inhibitor: inactive; ATXN viability: inactive

Results for COc1ccc(N2CCN(CC(=O)c3ccccc3)CC2)cc1 ?
ATXN2 expr inh: inactive; A549 viability: inactive; Nrf2 inh: inactive; HepG2 viability: inactive; TGFb inhibitor: inactive; ATXN viability: inconclusive
